Test results as given in PubChem BioAssay AID1159580 (chemical genetic matrix, 2015).
Where “and” joins values, the source holds several entries; their conditions need not be identical. Equal values may be shown once. About 2,000 (36%) of roughly 5,500 compounds were called active. Roughly 18% stayed inconclusive and do not appear here. Cut-off read from the data, not from the text of the source: active = normalized growth mostly below about 0.91 (no sharp cut-off); inconclusive = no clear call, values can overlap the other calls; inactive = mostly above about 0.92. This is one part of the list.

Test: chemical genetic growth profiling, strain panel (AID 1159580);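 note: tested at 20 µM; growth read once vehicle control cultures reached saturation at 30 °C; 1 = growth at the plate median or of vehicle wells; lower values mean less growth of the strain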
Details: S. cerevisiae deletion strains, growth OD

Measured: normalized growth

O=C1NCC2(CCN(CCc3ccccc3)CC2)O1
inactive: locus YAL013W, strain DEP1, active compounds read low 1.02 | locus YAL021C, strain ccr4, active compounds read low 0.973 | locus YAL026C, strain drs2, active compounds read low 0.99 | locus YAL030W, strain snc1, active compounds read low 1 | locus YAL040C, strain CLN3, active compounds read low 1 | locus YBL061C, strain skt5, active compounds read low 0.983 | locus YBR009C, strain hhf1, active compounds read low 0.992 | locus YBR021W, strain FUR4, active compounds read low 1.01 | locus YBR023C, strain chs3, active compounds read low 0.993 | locus YBR171W, strain sec66, active compounds read low 0.99 | locus YBR229C, strain ROT2, active compounds read low 1.01 | locus YBR231C, strain swc5, active compounds read low 0.985 | locus YBR279W, strain paf1, active compounds read low 1.01 | locus YCL011C, strain gbp2, active compounds read low 1.01 | locus YCL016C, strain dcc1, active compounds read low 1.02 | locus YCL029C, strain bik1, active compounds read low 1 | locus YCL061C, strain MRC1 (second series), active compounds read low 1.01 | locus YCL069W, strain vba3, active compounds read low 0.982 | locus YCR088W, strain abp1, active compounds read low 1.01 | locus YDL005C, strain med2, active compounds read low 0.987 | locus YDL035C, strain GPR1, active compounds read low 1.01 | locus YDL040C, strain nat1, active compounds read low 0.996 | locus YDL074C, strain BRE1, active compounds read low 1.02 | locus YDL101C, strain DUN1, active compounds read low 1.02 | locus YDL134C, strain PPH21, active compounds read low 1 | locus YDL185W, strain tfp1, active compounds read low 1.01 | locus YDL192W, strain arf1, active compounds read low 1.01 | locus YDR001C, strain nth1, active compounds read low 0.99 | locus YDR069C, strain doa4, active compounds read low 0.983 | locus YDR101C, strain arx1, active compounds read low 0.994 | locus YDR137W, strain rgp1, active compounds read low 0.989 | locus YDR150W, strain NUM1, active compounds read low 1 | locus YDR159W, strain sac3, active compounds read low 0.989 | locus YDR162C, strain NBP2, active compounds read low 1.01 | locus YDR195W, strain ref2 0.973 | locus YDR297W, strain sur2, active compounds read low 1 | locus YDR318W, strain mcm21, active compounds read low 1.01 | locus YDR334W, strain swr1, active compounds read low 0.983 | locus YDR335W, strain msn5, active compounds read low 0.971 | locus YDR363W, strain ESC2, active compounds read low 1 | locus YDR388W, active compounds read low 1 | locus YDR392W, strain spt3, active compounds read low 1.02 | locus YDR502C, strain sam2, active compounds read low 0.995 | locus YEL003W, strain gim4, active compounds read low 0.99 | locus YEL037C, strain rad23, active compounds read low 0.982 | locus YEL061C, strain CIN8 (second series), active compounds read low 0.978 | locus YEL061C, strain CIN8, active compounds read low 1 | locus YER002W, strain NOP16, active compounds read low 1.01 | locus YER015W, strain faa2, active compounds read low 1 | locus YER016W, strain bim1, active compounds read low 1.01 | locus YER110C, active compounds read low 1 | locus YER111C, strain swi4, active compounds read low 0.992 | locus YER155C, strain BEM2 (second series), active compounds read low 0.996 | locus YER155C, strain BEM2, active compounds read low 1 | locus YER167W, strain BCK2, active compounds read low 1 | locus YFR010W, strain ubp6, active compounds read low 0.965 | locus YGL078C, strain dbp3, active compounds read low 0.994 | locus YGL086W, strain mad1, active compounds read low 0.993 | locus YGL167C, strain pmr1, active compounds read low 0.982 | locus YGL173C, strain kem1, active compounds read low 0.979 | locus YGL227W, strain vid30, active compounds read low 1 | locus YGL240W, strain doc1, active compounds read low 0.969 | locus YGL248W, strain PDE1, active compounds read low 1.01 | locus YGL253W, strain hxk2, active compounds read low 0.982 | locus YGR078C, strain PAC10, active compounds read low 1.01 and 1.02 | locus YGR135W, strain pre9, active compounds read low 0.999 | locus YGR229C, strain SMI1, active compounds read low 1 | locus YGR252W, strain gcn5, active compounds read low 0.944 | locus YHR013C, strain ard1, active compounds read low 0.974 | locus YHR027C, strain rpn1, active compounds read low 1 | locus YHR030C, strain SLT2, active compounds read low 1.01 and 0.988 | locus YHR079C, strain IRE1 (second series), active compounds read low 1.01 | locus YHR079C, strain IRE1, active compounds read low 0.979 | locus YHR094C, strain hxt1, active compounds read low 1 | locus YHR129C, strain ARP1, active compounds read low 1.02 | locus YHR142W, strain chs7, active compounds read low 0.966 | locus YHR200W, strain rpn10, active compounds read low 0.994 | locus YIL066C, strain RNR3, active compounds read low 1.01 | locus YIL073C, strain SPO22, active compounds read low 1.01 | locus YIL125W, strain kgd1, active compounds read low 0.998 | locus YIR030C, strain dcg1, active compounds read low 0.994 | locus YJL092W, strain hpr5, active compounds read low 0.997 | locus YJL095W, strain BCK1 (second series), active compounds read low 0.993 | locus YJL095W, strain BCK1, active compounds read low 1.04 and 0.982 | locus YJL115W, strain asf1, active compounds read low 0.976 | locus YJL129C, strain trk1, active compounds read low 0.967 | locus YJL134W, strain LCB3, active compounds read low 1.01 | locus YJL154C, strain vps35, active compounds read low 1 | locus YJL164C, strain tpk1, active compounds read low 1.01 | locus YJL166W, strain qcr8, active compounds read low 0.997 | locus YJL168C, strain set2, active compounds read low 1.01 | locus YJL187C, strain SWE1 (second series), active compounds read low 1.02 | locus YJR043C, strain POL32, active compounds read low 1.02 | locus YJR066W, strain TOR1, active compounds read low 0.913 | locus YJR075W, strain HOC1, active compounds read low 1 and 0.995
